Measurements taken from PubChem BioAssay.
Activity calls are given as the source filed them. Unless noted, no stated cut-off is given here; in the data, active means inhibition above about 80%; inactive means the rest.

Tests used:
[1] = sensitizers of A549 cells to miR-34 induction, primary screen, imaging, A549 dox-inducible miR-34, nuclei and caspase counts (AID 1347080;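 active means compounds whose cell count with miR-34 switched on is under 0.7 times the count with it off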); conditions: A549 miR-34 inducible, Hoechst nuclei count, 48 h
[2] = LFS_MB_P medulloblastoma growth inhibition, cell-based, chromothripsis tumors, cisplatin or BGB combos (AID 1671449); conditions: LFS_MB_P medulloblastoma cells;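 further: cells exposed for 96 hours; 0% = vehicle DMSO and 100% = killing by high DMSO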
[3] = HDN33 neuroblastoma growth inhibition, cell-based, chromothripsis tumors, cisplatin or BGB combos (AID 1671450); conditions: HDN33 neuroblastoma cells, stronger effect = higher value;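 further: cells exposed to compound for four days; 0% = vehicle DMSO and 100% = cell killing by high DMSO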
[4] = ICB984 medulloblastoma cell growth inhibition, synergistic combos for chromothripsis tumors, cisplatin or BGB combos (AID 1671451; call rule not given here;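 further: cells exposed for 96 hours before readout; 0% = vehicle DMSO and 100% = killing by high DMSO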); conditions: ICB984 medulloblastoma cells, drug combinations, stronger effect = higher value
[5] = LFS_MB_1R medulloblastoma cell growth inhibition, synergistic combos for chromothripsis tumors, cisplatin or BGB combos (AID 1671452); conditions: LFS_MB_1R medulloblastoma cells, stronger effect = higher value;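 further: cells exposed for 96 hours before readout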
[6] = HTB85 osteosarcoma cell growth inhibition, synergistic combos for chromothripsis tumors, BGB or cisplatin IC20 combos (AID 1671453); conditions: HTB85 osteosarcoma cells, drug combinations, stronger effect = higher value;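 further: cells exposed for 96 hours before readout; 0% = vehicle DMSO and 100% = high DMSO killing control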
[7] = CRL2098 osteosarcoma cell growth inhibition, synergistic combos for chromothripsis tumors, BGB or cisplatin IC20 combos (AID 1671454); conditions: CRL2098 osteosarcoma cells, drug combinations, stronger effect = higher value;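 further: cells exposed for 96 h before readout; 0% = vehicle DMSO and 100% = killing by high DMSO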
[8] = HD-MB03 medulloblastoma cell growth inhibition, synergistic combos for chromothripsis tumors, BGB or cisplatin IC20 combos (AID 1671455; in the data active means inhibition above about 83%;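 further: 0% = vehicle DMSO and 100% = high DMSO as cytotoxic control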); conditions: HD-MB03 medulloblastoma cells, stronger effect = higher value
[9] = UWB1.289 ovarian carcinoma cell growth inhibition, synergistic combos for chromothripsis tumors, BGB or cisplatin combos (AID 1671456); conditions: UWB1.289 ovarian carcinoma cells, stronger effect = higher value;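 further: cells exposed to compound for four days; 0% = vehicle DMSO and 100% = killing by high DMSO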
[10] = LFS_MB_2R medulloblastoma cell growth inhibition, synergistic combos for chromothripsis tumors, cisplatin combos (AID 1671457); conditions: LFS_MB_2R medulloblastoma cells, stronger effect = higher value;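 further: cells exposed to compound for four days before readout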
[11] = MDA-MB-436 breast carcinoma cell growth inhibition, synergistic combos for chromothripsis tumors, BGB or cisplatin combos (AID 1671458; call rule not given here;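 further: cells exposed for 96 hours; 0% = vehicle DMSO and 100% = killing by high DMSO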); conditions: MDA-MB-436 breast carcinoma growth inhibition, drug combinations, stronger effect = higher value
[12] = UWB1.289_BRCA1 ovarian cancer growth, cell-based, BGB or cisplatin combinations (AID 1671459); conditions: UWB1.289 BRCA1 ovarian carcinoma, drug combinations, stronger effect = higher value
[13] = human astrocyte viability loss, single and combined drugs, cytotoxicity control for chromothriptic childhood tumor combination screen, cell-based, BGB or cisplatin IC20 combos (AID 1671460); conditions: Human astrocytes, drug combinations, stronger effect = higher value;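 further: cells exposed to compounds for 96 hours before viability readout; 0% = vehicle and 100% = killing control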
[14] = growth inhibition of BT084 medulloblastoma cells, cell-based, ICGC_MB145, cisplatin and BGB IC40 combos (AID 1671461); conditions: drug combinations, stronger effect = higher value;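 further: cells exposed to drugs for 96 hours; 0% = vehicle DMSO and 100% = high DMSO full killing control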
[15] = growth inhibition of RCMB18 medulloblastoma cells, cell-based, cisplatin and BGB IC40 combos (AID 1671462); conditions: stronger effect = higher value;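 further: cells exposed to compound for four days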
[16] = growth inhibition of CRL1545 osteosarcoma cells, cell-based, cisplatin and BGB IC20 combos (AID 1671464); conditions: stronger effect = higher value;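 further: cells exposed to compound for 96 hours before readout; 0% = vehicle DMSO and 100% = high DMSO killing control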
[17] = circadian clock period modulators, cell-based, LOPAC library, luminescence reporter (AID 2774; call rule not given here;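 further: values are relative to mean of DMSO wells on each plate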); conditions: circadian reporter cells, at 7 µM, actives lie on both sides
[18] = system: Hepatitis C virus NS3 helicase; assay: HCV NS3 helicase inhibitors, primary screen, biochemical, fluorescence polarization, LOPAC1280 library (AID 687035; in the data active means inhibition above about 37%); conditions: Purified HCV NS3 helicase, Cy5-dT15 ssDNA binding fluorescence polarization; stronger effect = higher value; concentration not given here
[19] = Cy5 fluorescence quenching or enhancement artefacts, artefact control for HCV NS3 helicase inhibitor project, biochemical, LOPAC1280 (AID 687037; call rule not given here); conditions: Cy5-DNA-NS3h complex fluorescence interference counterscreen
[20] = viability rescue of complex I mutant cybrids, primary screen, cell-based, galactose medium, ATP luminescence (AID 1645843;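 active means z-score of at least 1.8 in each of two replicates, scored against plate mean and spread of sample wells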;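 further: positive z means more ATP and so rescue of galactose-driven cybrid death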); conditions: complex I mutant cybrid cells, 72 h, stronger effect = higher value
[21] = stronger effect = lower value, cell number ratio, induced over uninduced
[22] = measured here: relative caspase fold change +Dox/-Dox
[23] = measured here: total cells with miR-34 induction, stronger effect = lower value
[24] = measured here: total cells without miR-34 induction
[25] = measured here: combination with BGB IC40, at 0.05 µM
[26] = measured here: with BGB IC20 combination, at 0.5 µM
[27] = measured here: with cisplatin IC20 combination, at 0.5 µM
[28] = measured here: combination with cisplatin, at 0.5 µM
[29] = measured here: combination with cisplatin, at 5 µM

Compound: Cc1ccc(NC(=O)CCCCCC(=O)Nc2ccccc2N)cc1
- fold change [1, 21]: 1.01 (inactive)
- fold change [1, 22]: 1.02
- cell count [1, 23]: 5390
- cell count [1, 24]: 5360
- inhibition ([2]; at 0.5 µM, stronger effect = higher value): 2.92% (inactive)
- inhibition ([2]; measured here: combination with BGB IC20, at 0.005 µM): -29.8%
- inhibition ([2]; measured here: combination with BGB IC40, at 0.005 µM): -45%
- inhibition [2, 25]: -45.4%
- inhibition ([2]; measured here: combination with cisplatin, at 0.5 µM, stronger effect = higher value): -6.67%
- inhibition ([2]; measured here: combination with cisplatin, at 5 µM, stronger effect = higher value): 65.8%
- inhibition ([3]; BGB combo, at 5 µM): 11%
- inhibition ([3]; at 0.5 µM): -14.2% (inactive)
- inhibition ([3]; cisplatin combo, at 5 µM): 32%
- inhibition [3, 26]: -21.3%
- inhibition [3, 27]: -11%
- inhibition ([3]; single agent, at 5 µM): 25.4%
- inhibition ([4]; BGB IC20 combo, at 0.005 µM): -3.62%
- inhibition ([4]; BGB IC40 combo, at 0.005 µM): -26.5%
- inhibition ([4]; BGB IC40 combo, at 0.05 µM): 6.33%
- inhibition ([4]; at 0.5 µM): -27.2% (inactive)
- inhibition ([4]; cisplatin combo, at 0.05 µM): 1.63%
- inhibition ([4]; cisplatin combo, at 0.5 µM): -36.9%
- inhibition ([4]; cisplatin combo, at 5 µM): -6.29%
- inhibition ([4]; measured here: 5 uM single agent, at 5 µM): -12.7%
- inhibition ([5]; at 0.5 µM): -31.8% (inactive)
- inhibition [5, 25]: -38%
- inhibition [5, 28]: -38.7%
- inhibition [5, 29]: 61.4%
- inhibition ([6]; at 0.5 µM): -11.4% (inactive)
- inhibition ([6]; measured here: with BGB IC20, at 0.5 µM): 11.7%
- inhibition ([6]; measured here: with BGB IC20, at 5 µM): 31.2%
- inhibition ([6]; measured here: with cisplatin IC20, at 0.5 µM): -26.9%
- inhibition ([6]; measured here: with cisplatin IC20, at 5 µM): 33.8%
- inhibition ([6]; single agent, at 5 µM): 12.7%
- inhibition ([7]; at 0.5 µM): -71% (inactive)
- inhibition ([7]; measured here: combination with BGB at IC20, at 0.5 µM): -75.9%
- inhibition ([7]; measured here: combination with cisplatin at IC20, at 0.5 µM): -67.2%
- inhibition ([8]; at 0.5 µM): -7.72% (inactive)
- inhibition ([8]; measured here: combo with BGB at IC20, at 0.5 µM): 0.828%
- inhibition ([8]; measured here: combo with cisplatin at IC20, at 0.5 µM): -9.85%
- inhibition ([9]; at 0.5 µM): -13.2% (inactive)
- inhibition ([9]; measured here: inhibition with BGB combination, at 0.05 µM): -44.6%
- inhibition ([9]; measured here: inhibition with cisplatin combination, at 0.05 µM): -27.1%
- inhibition ([10]; at 0.5 µM): -23.5% (inactive)
- inhibition [10, 28]: -17.5%
- inhibition [10, 29]: 50.2%
- inhibition ([11]; at 0.5 µM): -27.5% (inactive)
- inhibition ([11]; measured here: BGB combination, at 0.5 µM): -25.9%
- inhibition ([11]; measured here: BGB combination, at 5 µM): -14.6%
- inhibition ([11]; measured here: cisplatin combination, at 0.5 µM): -44.2%
- inhibition ([11]; measured here: cisplatin combination, at 5 µM): 15.1%
- inhibition ([12]; BGB combination, concentration series, at 5 µM): 23.3%
- inhibition ([12]; at 0.5 µM): -23.2% (inactive)
- inhibition ([12]; cisplatin combination, concentration series, at 5 µM): 51.6%
- inhibition ([13]; at 0.5 µM): -11.1% (inactive)
- inhibition ([13]; measured here: combo with BGB IC20, at 0.5 µM): -7.99%
- inhibition ([13]; measured here: combo with cisplatin IC20, at 0.5 µM): -17.6%
- inhibition ([14]; at 0.5 µM): -11.1% (inactive)
- inhibition ([14]; cisplatin combination, at 0.5 µM): 8.17%
- inhibition ([14]; cisplatin combination, at 5 µM): 68.8%
- inhibition ([14]; measured here: BGB IC40 combination 0.05 uM, at 0.05 µM): -52.4%
- inhibition ([14]; single agent, at 5 µM): 25.1%
- inhibition ([15]; at 0.5 µM): 6.99% (inactive)
- inhibition ([15]; cisplatin combo, at 5 µM): 67.3%
- inhibition ([15]; measured here: BGB IC40 combination, at 0.05 µM): -18.3%
- inhibition [15, 28]: 0.344%
- inhibition ([15]; single agent, at 5 µM): 35.9%
- inhibition ([16]; at 0.5 µM): 6.85% (inactive)
- inhibition [16, 26]: 21.7%
- inhibition [16, 27]: -2.22%
- inhibition ([16]; single agent, at 0.05 µM): -29%
- inhibition ([16]; single agent, at 5 µM): 60.5%

Compound: N#C/C(=C\c1ccc(O)c(O)c1)C(=O)c1ccc(O)c(O)c1
- period change [17]: -0.055 h (inactive)
- inhibition [18]: 100% (active)
- fluorescence ratio (interference) [19]: 1 (inactive)
- fold change [1, 21]: 0.979 (inactive)
- fold change [1, 22]: 1.26
- cell count [1, 23]: 9140
- cell count [1, 24]: 9340
- z-score [20]: -0.355 (inactive)
